Rows were chosen to be rich in hits. Some 7.2% of all compounds tested hit in one or more screens of this group.
LASV entry inh: blocks Lassa virus binding to or entry into cells; Lassa virus pseudotype entry inhibition, cell reporter; Potency, µM (top dose mostly 37.9 µM), for inactives: top-dose activity change, negative = inhibition, hits mostly inhibitors; 300,000 tested, 1.2% active; calls by dose curve; tested in HEK293 cells; also: nearly all actives have a fitted effect of over 50% in size
Sm TGR inh: S. mansoni TGR enzyme inhibition. purified TGR, DTNB reduction, TNB absorbance 405 nm. Q962Y6. 360,000 tested, 3% active. Potency, µM (doses to about 114 µM), for inactives: at the highest dose activity change, negative = inhibition, hits mostly inhibitors; also: nearly all actives have a fitted effect of over 60% in size
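TGR 20 nM + NADPH 100 uM (dispensed conc.), cpd preinc 15 min RT; start with NADPH (500 uM addition) then DTNB (15 mM addition). Kinetic TNB absorbance, 405 nm filter. Four-parameter Hill fit across titration.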
FMDV inh: foot and mouth disease virus antiviral activity | 410,000 tested, 1.2% active | FMDV antiviral cell-based qHTS | Potency, µM (titrated, usually from 57.9 µM), for inactives: at the top dose activity change, negative = inhibition, usual class: inhibitors; calls by dose curve; tested in HEK293T cells; also: read-out not given here; nearly all actives have a fitted effect of over 45% in size
HCV inh: HCV inhibition; Huh7.5.1 HCVcc-Cre infection, luciferase reporter, 44 h; 340,000 tested, 3.4% active; Potency, µM (titrated, usually from 41.8 µM), for inactives: at the top dose activity change, negative = inhibition, usual class: inhibitors
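A cell-based infection assay in which seeded cells (1,000 per well) receive test compound after 4 h, are inoculated with HCVcc-Cre at approximately 0.5 moi, and are incubated 44 h before luminescence detection.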
Marburg entry inh: blocks Marburg virus binding to or entry into cells | 300,000 tested, 1.8% active | Potency, µM (series often up to 37.8 µM), for inactives: at the highest dose activity change, negative = inhibition, hits mostly inhibitors | Marburg virus pseudotyped entry inhibition, cell reporter; calls by dose curve; tested in HEK293 cells
RE007 growth inh: less growth of the S. pombe RE007 Vpr strain; S. pombe RE007 Vpr strain, BacTiter-Glo ATP luminescence, 24 h; Potency, µM (series often up to 92.2 µM), for the others: at the highest dose activity change, negative = less growth, actives largely listed as inhibitors; 360,000 tested, 0.21% active; AID 651644; active = well fitted falling curve with a large enough effect; inconclusive = small, poorly fitted or top-dose-only effect; inactive = no such curve, though single readings can be large or run the other way; also: nearly all actives have a fitted effect of over 50% in size
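Fission yeast strain RE007, carrying one chromosomally integrated HIV-1 vpr copy, was seeded at OD 0.01 in PMG+AL medium with 23 nL pinned compound. After 24 h at 30 °C and 99% humidity, viability was read by BacTiter-Glo luminescence.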
Active calls of the source: *; ? = inconclusive; nt = no result shown; [ ] = dose if it differs, or a comment. Unless noted, calls follow the shape of the dose curve; as a rule, active = well fitted curve in the direction sought with a large enough effect; inconclusive = small, poorly fitted or top-dose-only effect, or another doubt; inactive = no such curve, though single readings can be large; an effect the other way counts as inactive or inconclusive. % is scaled to controls: 0 for no effect and ±100 for the full control effect; potency is read from the fitted curve at half-maximal effect.

SMILES | LASV entry inh | Sm TGR inh | FMDV inh | HCV inh | Marburg entry inh | RE007 growth inh
CCOc1cccc(C(=O)Nc2cc(C)c(O)c(-c3nc4ncccc4o3)c2)c1 | -11%[46.1 µM] | 9% | -12% | nt | 4%[46.1 µM] | nt
Cc1ccc(Nc2nc(N/N=C\c3ccc4c(c3)OCO4)nc(N3CCOCC3)n2)cc1 | ? | 3% | -25% | 11µM* | ? | -20%
COc1ccc(-c2csc(NC(=O)c3c(C)noc3C)n2)cc1F | 1% | -1% | 40µM* | ? | ? | 2%
CCC(=O)c1ccc(OCC(=O)N2CCN(CC(=O)Nc3ccccc3C(F)(F)F)CC2)cc1 | 2%[46.1 µM] | nt | -8% | 13µM* | ? | 46%
C=CCn1c(SCC(=O)Nc2ccc(-c3nc4ccc(C)cc4s3)cc2)nnc1-c1ccccc1 | ? | -3% | -42% | 10µM* | ? | 4%
Cc1cc(-c2ccnc(-n3ncc(C(=O)NCC(C)(C)N4CCOCC4)c3C)n2)c(C)s1 | nt | nt | 12% | nt | nt | nt
C=CCOc1ccc(C(=O)Nc2ccccc2C(=O)NCc2cccnc2)cc1 | ? | 40µM* | 7% | -28% | -24%[46.1 µM] | -23%
CCOc1ccccc1CN1CCc2nc(N3CCN(c4ccccc4F)CC3)ncc2C1 | -18%[46.1 µM] | 7% | 28µM* | nt | nt | nt
Cc1ccc(-n2sc3ccccc3c2=O)cc1S(=O)(=O)N1CCCCC1 | nt | -20% | 5% | ? | nt | 16µM*
O=C(OCC1OC(n2cnc3c(N(C(=O)c4ccccc4)C(=O)c4ccccc4)ncnc32)C(O)C1F)c1ccccc1 (centres undefined) | 13µM* | 12% | 10% | 5% | -9% | 9%
Clc1ccc(OCCSc2ncccn2)c(Br)c1 | -25% | nt | -13% | 11µM* | ? | -17%
O=C(O)c1ccccc1Nc1cc(Cl)c2nonc2c1[N+](=O)[O-] | 13%[46.1 µM] | 0.45µM* | ? | 14% | 7%[46.1 µM] | 0%
CCOc1ccc(C(=O)Nc2ccc(-c3nc4ccccc4s3)c(C)c2)cc1OCC | ? | 6% | 67% | nt | nt | nt
CC(C)N(C(=O)[C@H]1CC(CC(=O)NCCC2=CCCCC2)C(=O)N2CCc3c([nH]c4ccccc34)[C@]12C)C(C)C (some centres undefined) | nt | nt | -24% | 0.56µM* | nt | 8%
CCc1ccccc1NC(=O)C(=O)NCCc1sc(-c2cccc(C)c2)nc1C | -30%[46.1 µM] | 0% | -4% | nt | nt | nt
COc1ccc(C(CNC(=O)CNC(=O)c2ccccc2)N2CCCC2)cc1 (centres undefined) | nt | -7% | -13% | 4% | nt | 1%
COc1ccc2[nH]c3c(c2c1)CCN1C(=O)C(CC(=O)NCCC2=CCCCC2)C[C@H](C(=O)N(C(C)C)C(C)C)[C@@]31C (some centres undefined) | nt | nt | ? | ? | nt | 16%
COc1ccc(CNC(=O)c2ccc(CS(=O)Cc3ccccc3Cl)o2)cc1 (centres undefined) | ? | -17% | -28% | nt | nt | nt
CC(=O)c1ccc(S(=O)(=O)N2CCCC2)cc1 | 1% | 45µM* | 92% | -5% | ? | 13%
CC(=O)c1ccc(OCC(O)CN2CCN(S(=O)(=O)c3c(C)c(C)cc(C)c3C)CC2)cc1 (centres undefined) | ? | 0% | -19% | 13µM* | ? | 8%
C=CC1=C(C)C2=Cc3c(C=C)c(C)c4[n]3[Sn+2][n]3c(c(C)c(CCC(=O)O)c3=CC3=NC(=C4)C(C)=C3CCC(=O)O)=CC1=N2 | nt | nt | -30% | nt | nt | nt
Cc1ccccc1-c1nc(-c2ccc(NC(=O)c3cccs3)cc2)no1 | 3% | 8% | -7% | 14µM* | ? | 17%
COC(=O)[C@@]1(C)[C@H]2C(=O)N(Cc3ccccc3)C(=O)[C@H]2[C@H]2CN(C)C(=NC3CCCCC3)N21 | nt | nt | -2% | 0.56µM* | nt | -13%
CC(=O)c1ccccc1NC(=O)c1ccc2c(c1)NC(=O)C(C)S2 (centres undefined) | -33% | -2% | -7% | 11µM* | ? | -2%
C[C@@H]1CNCCN1S(=O)(=O)c1cccc2cnccc12 | nt | nt | -12% | nt | -1% | nt
SMILES | LASV entry inh | Sm TGR inh | FMDV inh | HCV inh | Marburg entry inh | RE007 growth inh
O=C(CSc1nnc(-c2cc3ccccc3cc2O)n1Cc1ccco1)c1ccc(F)cc1 | 23µM* | -33% | -14% | 16µM* | ? | 3%
COc1ccc(NC(=O)CSCC(=O)N2c3ccccc3CCc3ccccc32)cc1 | -3% | -4% | -26% | 2% | -21% | 15%
COc1ccc(C(=O)N2CCC3(CCCN(Cc4ccccc4OC)C3)CC2)cc1 | nt | nt | -4% | nt | nt | nt
COc1ccc(C(=O)N2CCC[C@@]3(CCN(C(=O)Nc4cccc(C#N)c4)C3)C2)cc1 | nt | nt | 4% | nt | nt | nt
C[C@H]1CC[C@H]2C(=O)O[C@H](COc3ccc(C(C)(C)C)cc3)CN2[C@H]1c1ccc(Br)cc1 | ? | nt | nt | nt | -12%[14.2 µM] | nt
O=C1c2oc3ccccc3c(=O)c2C(c2cccc(O)c2)N1CCCN1CCOCC1 (centres undefined) | nt | 40µM* | -6% | 21% | -1% | 19%
COc1ccc(NC(=O)c2n[nH]c(=O)c3ccccc23)cc1S(=O)(=O)N1CCCCC1 | ? | 0% | ? | 11µM* | ? | 3%
COc1ccc(C(C)=O)cc1COC(=O)c1cc(C)nc2ccccc12 | 14%[46.1 µM] | 3.5µM* | -6% | ? | ? | 1%
Cc1sc2nc(SCC(=O)Nc3ccc(Cl)c(C(=O)O)c3)[nH]c(=O)c2c1C | ? | nt | -16% | 1% | 13µM* | 2%
Cc1ccc(C2=Nc3ccccc3NC(C)(c3ccc(C)o3)C2)o1 (centres undefined) | -3% | 35µM* | 18% | 0% | -5% | -16%
CC12CCC3C(CCC4(O)CC(O)CCC34C=O)C1(O)CCC2C1=CC(=O)OC1 (centres undefined) | 0.71µM* | nt | ? | ? | 0.45µM* | -5%
Fc1ccccc1Cn1c(-c2ccccc2)nc2ccccc21 | ? | 4% | ? | nt | -19%[46.1 µM] | nt
Cc1[nH]c2c(F)cccc2c1CC(=O)NCCN1Cc2ccccc2OC(C)C1 (centres undefined) | nt | nt | 9% | nt | nt | nt
CCn1c2ccccc2c2cc(NC(=O)c3ccc(C)c([N+](=O)[O-])c3)ccc21 | ? | 5% | -14% | ? | -19% | 1%
Clc1cccc(CSc2nncn3c2cc2sccc23)c1 | -2%[46.1 µM] | 1% | 1% | nt | nt | nt
CCCOC(=O)c1c(NC(=O)C2c3ccccc3Oc3ccccc32)sc2c1CCC(C)C2 (centres undefined) | 6%[46.1 µM] | -3% | 2% | nt | 3%[46.1 µM] | nt
CC(=O)C(=Nc1ccccc1Cl)NNc1ccc(Cl)cc1 | ? | 40µM* | -21% | ? | -29% | -6%
Cc1ccc(C(=O)N2CCN(c3ncccn3)CC2)cc1 | nt | -10% | -15% | 5% | nt | -5%
CCOc1ccc2oc(C(=O)N(C)CCc3ccc(OC)c(OC)c3)c(C)c2c1 | nt | -19% | -12% | ? | nt | 1%

Compound activity: PubChem BioAssay, National Center for Advancing Translational Sciences (NCATS)
